Test results published in the supplement of paper PMC11732987, “Enantioselective OTUD7B fragment discovery through chemoproteomics screening and high-throughput optimisation” (Communications Chemistry, 2025).

Columns and labels:
Assay in all cases: log2 ratio of Biotin-Ahx-Ub-VS probe labelling (fragment/DMSO); higher = less target engagement (more negative = stronger competition), active = hit call of the paper (q ≤ 0.05, log2 ratio ≤ -1)
Conditions in all cases: compound concentration: 200 uM; treatment time: 3 h
[1] = target: T1, USP42 (UniProt Q9H9J4)
T1 sequence (whole entry): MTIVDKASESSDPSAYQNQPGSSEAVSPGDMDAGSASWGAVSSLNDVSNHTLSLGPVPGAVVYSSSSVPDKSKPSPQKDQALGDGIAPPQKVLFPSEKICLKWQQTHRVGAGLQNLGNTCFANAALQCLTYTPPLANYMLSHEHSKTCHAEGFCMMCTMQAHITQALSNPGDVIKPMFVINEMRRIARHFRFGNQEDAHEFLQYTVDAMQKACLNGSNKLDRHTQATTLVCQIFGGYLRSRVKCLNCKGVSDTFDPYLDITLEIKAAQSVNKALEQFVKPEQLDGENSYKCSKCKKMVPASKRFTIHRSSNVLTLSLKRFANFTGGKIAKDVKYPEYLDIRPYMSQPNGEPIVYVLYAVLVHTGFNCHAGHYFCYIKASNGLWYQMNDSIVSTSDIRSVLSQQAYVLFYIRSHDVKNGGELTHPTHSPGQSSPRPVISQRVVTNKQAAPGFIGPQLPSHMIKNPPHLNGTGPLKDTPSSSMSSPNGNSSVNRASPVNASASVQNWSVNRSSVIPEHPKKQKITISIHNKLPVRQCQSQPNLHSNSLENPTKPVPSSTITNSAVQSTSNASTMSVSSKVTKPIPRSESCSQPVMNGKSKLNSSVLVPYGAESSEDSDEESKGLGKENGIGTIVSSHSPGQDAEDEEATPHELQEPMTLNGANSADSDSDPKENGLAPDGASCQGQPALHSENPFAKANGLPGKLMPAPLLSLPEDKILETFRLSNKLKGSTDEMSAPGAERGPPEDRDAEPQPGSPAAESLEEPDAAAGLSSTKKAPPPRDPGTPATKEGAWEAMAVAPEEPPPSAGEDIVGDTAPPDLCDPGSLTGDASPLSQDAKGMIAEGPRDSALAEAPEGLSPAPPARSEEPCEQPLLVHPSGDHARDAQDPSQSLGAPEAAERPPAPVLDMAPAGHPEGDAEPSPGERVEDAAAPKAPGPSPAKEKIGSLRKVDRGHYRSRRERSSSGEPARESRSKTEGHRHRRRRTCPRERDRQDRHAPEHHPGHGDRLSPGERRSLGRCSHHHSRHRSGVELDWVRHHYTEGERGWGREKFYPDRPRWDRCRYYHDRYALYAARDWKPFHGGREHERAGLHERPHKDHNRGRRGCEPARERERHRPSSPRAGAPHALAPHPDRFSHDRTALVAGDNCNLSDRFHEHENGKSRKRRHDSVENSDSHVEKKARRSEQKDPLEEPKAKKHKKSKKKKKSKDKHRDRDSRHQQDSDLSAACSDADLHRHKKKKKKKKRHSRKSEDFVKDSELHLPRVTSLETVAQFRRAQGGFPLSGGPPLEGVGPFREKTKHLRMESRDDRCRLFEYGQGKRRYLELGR
In short: (§1)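 Average log2 ratios of fragment over vehicle were obtained by unpaired t-test from global-median-normalised Spectronaut label-free quantities. Proteins with ≥2 unique peptides were included. HEK293T lysate (495 µg per sample) was treated in triplicate with fragment at 200 µM or vehicle for 3 h, then with Biotin-Ahx-Ub-VS at 0.5 µM final for 1 h, and labelled DUBs were NeutrAvidin-enriched and run by diaPASEF LC-MS/MS.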

[2] = target: USP46 (UniProt P62068)
In short: as §1

[3] = target: T2, USP47 (UniProt Q96K76)
T2 sequence (whole entry): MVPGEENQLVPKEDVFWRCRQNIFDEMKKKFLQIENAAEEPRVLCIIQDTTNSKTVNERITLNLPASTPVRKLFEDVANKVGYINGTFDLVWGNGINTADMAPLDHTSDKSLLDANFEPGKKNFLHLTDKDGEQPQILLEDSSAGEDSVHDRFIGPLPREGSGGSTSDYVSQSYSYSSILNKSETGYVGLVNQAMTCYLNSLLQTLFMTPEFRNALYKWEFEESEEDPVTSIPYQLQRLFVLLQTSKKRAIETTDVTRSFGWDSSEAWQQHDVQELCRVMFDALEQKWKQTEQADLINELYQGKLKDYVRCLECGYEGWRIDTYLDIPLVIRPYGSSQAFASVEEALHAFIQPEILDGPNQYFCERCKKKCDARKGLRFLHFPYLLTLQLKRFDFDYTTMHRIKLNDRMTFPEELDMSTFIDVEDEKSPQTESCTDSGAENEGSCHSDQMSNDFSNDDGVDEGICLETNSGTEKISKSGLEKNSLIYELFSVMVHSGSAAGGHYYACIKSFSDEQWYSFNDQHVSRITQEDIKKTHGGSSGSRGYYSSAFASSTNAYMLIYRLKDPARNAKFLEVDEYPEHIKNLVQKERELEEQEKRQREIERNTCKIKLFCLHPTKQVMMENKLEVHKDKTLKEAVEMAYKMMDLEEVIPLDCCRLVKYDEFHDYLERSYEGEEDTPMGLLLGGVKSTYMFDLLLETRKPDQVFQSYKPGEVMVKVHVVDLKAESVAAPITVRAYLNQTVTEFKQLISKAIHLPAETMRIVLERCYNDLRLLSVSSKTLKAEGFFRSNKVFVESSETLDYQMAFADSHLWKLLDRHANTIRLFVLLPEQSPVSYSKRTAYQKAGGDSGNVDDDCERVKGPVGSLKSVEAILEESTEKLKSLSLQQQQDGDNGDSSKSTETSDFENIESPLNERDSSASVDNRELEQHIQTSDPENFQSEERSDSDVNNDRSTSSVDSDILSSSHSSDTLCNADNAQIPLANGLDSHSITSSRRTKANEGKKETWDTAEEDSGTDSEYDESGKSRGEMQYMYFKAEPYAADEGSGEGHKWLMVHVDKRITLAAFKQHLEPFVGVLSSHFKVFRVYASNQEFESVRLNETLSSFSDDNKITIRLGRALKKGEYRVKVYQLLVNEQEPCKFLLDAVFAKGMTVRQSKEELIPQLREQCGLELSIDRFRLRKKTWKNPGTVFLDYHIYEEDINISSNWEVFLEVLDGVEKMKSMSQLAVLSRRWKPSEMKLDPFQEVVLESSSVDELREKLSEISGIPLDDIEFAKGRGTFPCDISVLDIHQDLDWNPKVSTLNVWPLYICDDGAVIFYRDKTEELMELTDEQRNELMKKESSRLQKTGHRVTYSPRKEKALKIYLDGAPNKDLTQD
In short: as §1

[4] = target: T3, USP48 (UniProt Q86UV5)
T3 sequence (whole entry): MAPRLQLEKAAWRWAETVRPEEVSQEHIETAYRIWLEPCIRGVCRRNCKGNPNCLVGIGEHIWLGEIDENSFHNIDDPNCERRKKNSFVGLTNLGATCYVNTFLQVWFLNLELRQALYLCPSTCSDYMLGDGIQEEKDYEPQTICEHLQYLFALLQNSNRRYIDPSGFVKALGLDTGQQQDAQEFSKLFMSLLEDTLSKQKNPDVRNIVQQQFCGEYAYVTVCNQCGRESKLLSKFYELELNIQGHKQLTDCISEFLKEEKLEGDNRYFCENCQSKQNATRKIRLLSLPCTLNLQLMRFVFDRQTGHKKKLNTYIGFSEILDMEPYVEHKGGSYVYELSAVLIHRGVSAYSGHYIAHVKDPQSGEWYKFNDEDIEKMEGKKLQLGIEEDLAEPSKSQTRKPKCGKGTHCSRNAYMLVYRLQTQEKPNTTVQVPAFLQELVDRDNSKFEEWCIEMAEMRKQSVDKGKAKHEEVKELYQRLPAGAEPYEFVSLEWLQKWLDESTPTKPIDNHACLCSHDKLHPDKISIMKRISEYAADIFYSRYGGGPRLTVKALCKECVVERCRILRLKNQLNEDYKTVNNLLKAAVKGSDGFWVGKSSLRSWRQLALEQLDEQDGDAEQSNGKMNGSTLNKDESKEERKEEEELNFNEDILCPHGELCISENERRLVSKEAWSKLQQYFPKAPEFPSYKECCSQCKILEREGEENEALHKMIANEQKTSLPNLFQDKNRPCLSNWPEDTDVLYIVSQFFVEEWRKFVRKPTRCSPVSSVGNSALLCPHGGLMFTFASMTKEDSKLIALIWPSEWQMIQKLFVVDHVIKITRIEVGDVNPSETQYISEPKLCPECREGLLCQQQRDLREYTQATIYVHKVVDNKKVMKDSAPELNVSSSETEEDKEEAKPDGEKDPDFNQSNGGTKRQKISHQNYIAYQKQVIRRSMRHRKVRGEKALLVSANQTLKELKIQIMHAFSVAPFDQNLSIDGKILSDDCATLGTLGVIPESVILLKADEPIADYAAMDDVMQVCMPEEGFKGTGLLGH
In short: as §1

[5] = target: T4, USP5 (UniProt P45974)
T4 sequence (whole entry): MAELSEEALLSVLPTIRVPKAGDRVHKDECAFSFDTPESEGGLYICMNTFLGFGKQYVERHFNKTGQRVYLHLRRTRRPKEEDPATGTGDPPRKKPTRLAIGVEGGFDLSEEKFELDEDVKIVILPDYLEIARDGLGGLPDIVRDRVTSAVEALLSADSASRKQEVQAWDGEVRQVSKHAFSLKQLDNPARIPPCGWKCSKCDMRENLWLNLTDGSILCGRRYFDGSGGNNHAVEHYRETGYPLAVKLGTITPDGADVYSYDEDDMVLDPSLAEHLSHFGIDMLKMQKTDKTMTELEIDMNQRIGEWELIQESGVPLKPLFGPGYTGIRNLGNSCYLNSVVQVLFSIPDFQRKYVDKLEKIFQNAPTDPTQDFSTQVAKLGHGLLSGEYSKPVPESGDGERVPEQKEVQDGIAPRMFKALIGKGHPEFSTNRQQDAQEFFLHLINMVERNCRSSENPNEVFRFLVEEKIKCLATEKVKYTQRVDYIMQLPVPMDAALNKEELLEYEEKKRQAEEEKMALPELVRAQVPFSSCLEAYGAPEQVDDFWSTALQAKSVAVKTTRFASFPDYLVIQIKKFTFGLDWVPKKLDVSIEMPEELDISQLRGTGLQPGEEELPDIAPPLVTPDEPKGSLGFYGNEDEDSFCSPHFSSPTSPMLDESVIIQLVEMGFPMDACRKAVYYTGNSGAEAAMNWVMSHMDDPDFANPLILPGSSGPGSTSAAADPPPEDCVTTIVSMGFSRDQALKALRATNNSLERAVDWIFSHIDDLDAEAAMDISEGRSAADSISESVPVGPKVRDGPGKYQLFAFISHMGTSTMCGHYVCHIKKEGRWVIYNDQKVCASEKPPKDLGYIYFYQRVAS
In short: as §1

[6] = target: USP54 (UniProt Q70EL1)
In short: as §1

[7] = target: USP7 (UniProt Q93009)
In short: as §1

[8] = target: T5, USP8 (UniProt P40818)
T5 sequence (whole entry): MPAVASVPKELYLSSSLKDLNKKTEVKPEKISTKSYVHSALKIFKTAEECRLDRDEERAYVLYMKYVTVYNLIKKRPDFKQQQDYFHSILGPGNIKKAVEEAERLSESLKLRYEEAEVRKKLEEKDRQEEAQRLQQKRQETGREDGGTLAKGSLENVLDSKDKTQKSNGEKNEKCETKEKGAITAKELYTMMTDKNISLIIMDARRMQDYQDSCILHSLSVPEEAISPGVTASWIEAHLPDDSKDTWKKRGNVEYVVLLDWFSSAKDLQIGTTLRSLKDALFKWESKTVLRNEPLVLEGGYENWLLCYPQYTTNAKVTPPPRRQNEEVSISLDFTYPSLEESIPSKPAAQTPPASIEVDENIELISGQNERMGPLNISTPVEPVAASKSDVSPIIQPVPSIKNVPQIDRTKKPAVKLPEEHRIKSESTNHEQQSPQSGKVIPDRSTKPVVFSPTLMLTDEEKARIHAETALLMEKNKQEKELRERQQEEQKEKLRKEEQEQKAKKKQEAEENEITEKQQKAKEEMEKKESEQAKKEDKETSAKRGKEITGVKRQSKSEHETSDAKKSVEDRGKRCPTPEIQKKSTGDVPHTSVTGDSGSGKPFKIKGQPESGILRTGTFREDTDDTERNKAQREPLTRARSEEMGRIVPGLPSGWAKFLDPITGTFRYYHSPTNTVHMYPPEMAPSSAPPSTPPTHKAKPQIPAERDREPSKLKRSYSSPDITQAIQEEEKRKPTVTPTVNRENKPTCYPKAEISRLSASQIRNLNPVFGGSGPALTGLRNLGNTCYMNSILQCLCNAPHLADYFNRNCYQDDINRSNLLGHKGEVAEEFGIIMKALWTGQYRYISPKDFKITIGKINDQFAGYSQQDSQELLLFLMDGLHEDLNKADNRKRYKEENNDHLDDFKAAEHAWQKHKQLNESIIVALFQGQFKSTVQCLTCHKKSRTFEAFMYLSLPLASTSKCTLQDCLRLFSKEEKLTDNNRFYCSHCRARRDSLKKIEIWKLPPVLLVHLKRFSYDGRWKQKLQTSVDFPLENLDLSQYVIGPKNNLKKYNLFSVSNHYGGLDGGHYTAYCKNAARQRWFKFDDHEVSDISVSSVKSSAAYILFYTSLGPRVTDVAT
In short: as §1

[9] = target: USP9X (UniProt Q93008)
In short: as §1

[10] = target: UniProt O00487
In short: as §1

Measured: log2 ratio of Biotin-Ahx-Ub-VS probe labelling

USP54, sequence (Q70EL1 whole entry): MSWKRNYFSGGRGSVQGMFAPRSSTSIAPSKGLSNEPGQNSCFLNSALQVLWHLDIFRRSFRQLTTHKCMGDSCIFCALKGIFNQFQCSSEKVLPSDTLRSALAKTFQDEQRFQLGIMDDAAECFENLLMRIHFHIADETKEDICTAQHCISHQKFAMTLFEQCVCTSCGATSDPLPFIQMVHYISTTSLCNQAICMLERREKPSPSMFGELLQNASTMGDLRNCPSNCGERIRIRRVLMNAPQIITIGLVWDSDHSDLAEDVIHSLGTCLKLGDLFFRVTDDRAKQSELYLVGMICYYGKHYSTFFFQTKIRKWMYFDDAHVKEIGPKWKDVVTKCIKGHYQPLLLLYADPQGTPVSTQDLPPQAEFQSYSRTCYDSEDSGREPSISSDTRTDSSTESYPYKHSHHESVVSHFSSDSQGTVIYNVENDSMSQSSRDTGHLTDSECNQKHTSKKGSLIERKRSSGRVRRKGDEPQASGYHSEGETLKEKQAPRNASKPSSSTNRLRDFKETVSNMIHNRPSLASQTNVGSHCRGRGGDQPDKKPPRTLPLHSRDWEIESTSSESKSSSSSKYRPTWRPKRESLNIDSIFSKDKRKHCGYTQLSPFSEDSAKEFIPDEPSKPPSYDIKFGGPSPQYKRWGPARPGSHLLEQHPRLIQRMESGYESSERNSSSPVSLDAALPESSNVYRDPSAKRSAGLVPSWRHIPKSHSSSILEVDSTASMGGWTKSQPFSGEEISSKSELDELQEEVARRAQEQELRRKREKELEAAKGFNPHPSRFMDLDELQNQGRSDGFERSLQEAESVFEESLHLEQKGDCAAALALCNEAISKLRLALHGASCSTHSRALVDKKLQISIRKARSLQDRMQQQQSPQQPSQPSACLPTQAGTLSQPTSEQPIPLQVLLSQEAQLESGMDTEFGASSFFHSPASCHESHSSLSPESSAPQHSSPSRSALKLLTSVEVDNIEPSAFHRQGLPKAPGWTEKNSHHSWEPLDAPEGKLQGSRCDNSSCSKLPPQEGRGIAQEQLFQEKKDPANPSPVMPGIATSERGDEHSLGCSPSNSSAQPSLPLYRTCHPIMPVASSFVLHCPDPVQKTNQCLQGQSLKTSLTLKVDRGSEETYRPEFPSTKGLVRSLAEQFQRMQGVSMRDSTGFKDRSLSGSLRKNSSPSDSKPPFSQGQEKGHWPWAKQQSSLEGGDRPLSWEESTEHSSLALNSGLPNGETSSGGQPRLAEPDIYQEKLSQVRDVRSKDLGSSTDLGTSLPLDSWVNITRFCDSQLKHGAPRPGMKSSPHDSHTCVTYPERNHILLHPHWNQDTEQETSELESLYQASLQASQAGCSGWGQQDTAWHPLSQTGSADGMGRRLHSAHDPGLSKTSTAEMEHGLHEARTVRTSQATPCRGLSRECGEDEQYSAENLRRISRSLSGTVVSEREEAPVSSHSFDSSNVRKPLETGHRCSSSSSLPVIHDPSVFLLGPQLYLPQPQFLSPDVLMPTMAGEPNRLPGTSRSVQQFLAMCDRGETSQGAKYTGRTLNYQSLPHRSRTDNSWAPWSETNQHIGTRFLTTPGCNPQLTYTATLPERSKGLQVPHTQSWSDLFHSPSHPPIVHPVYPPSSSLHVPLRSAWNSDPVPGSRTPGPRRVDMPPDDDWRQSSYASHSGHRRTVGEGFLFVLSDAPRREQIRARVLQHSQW
USP7, sequence (Q93009 whole entry, looked up): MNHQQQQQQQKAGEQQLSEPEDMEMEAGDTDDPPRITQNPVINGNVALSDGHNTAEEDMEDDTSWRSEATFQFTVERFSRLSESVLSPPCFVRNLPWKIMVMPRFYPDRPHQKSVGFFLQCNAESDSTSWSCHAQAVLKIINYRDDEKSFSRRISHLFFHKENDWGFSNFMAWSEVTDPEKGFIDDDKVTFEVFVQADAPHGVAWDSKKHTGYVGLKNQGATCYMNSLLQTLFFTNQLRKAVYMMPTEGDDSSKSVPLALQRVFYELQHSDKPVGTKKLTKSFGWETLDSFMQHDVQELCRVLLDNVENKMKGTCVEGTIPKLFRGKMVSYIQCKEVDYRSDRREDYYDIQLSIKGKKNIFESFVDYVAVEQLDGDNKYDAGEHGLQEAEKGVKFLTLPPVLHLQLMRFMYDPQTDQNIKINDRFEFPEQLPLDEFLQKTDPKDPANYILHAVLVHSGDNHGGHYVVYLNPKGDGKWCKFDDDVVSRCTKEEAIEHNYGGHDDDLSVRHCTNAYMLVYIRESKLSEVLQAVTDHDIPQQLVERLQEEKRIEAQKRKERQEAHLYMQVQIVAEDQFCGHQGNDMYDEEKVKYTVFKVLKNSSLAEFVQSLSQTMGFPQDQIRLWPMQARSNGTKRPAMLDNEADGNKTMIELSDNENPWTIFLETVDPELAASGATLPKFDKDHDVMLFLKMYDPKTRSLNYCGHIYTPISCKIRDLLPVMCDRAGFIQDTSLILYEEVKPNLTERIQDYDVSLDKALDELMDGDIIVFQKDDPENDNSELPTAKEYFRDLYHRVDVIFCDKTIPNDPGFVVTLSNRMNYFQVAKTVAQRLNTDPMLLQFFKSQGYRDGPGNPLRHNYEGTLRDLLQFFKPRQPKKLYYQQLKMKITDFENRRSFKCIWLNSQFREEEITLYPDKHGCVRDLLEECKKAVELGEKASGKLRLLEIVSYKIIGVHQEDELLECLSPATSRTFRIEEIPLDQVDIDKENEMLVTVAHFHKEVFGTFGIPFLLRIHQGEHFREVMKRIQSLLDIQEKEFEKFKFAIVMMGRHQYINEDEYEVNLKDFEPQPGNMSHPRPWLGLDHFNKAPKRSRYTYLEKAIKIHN
UniProt O00487, sequence (O00487 whole entry): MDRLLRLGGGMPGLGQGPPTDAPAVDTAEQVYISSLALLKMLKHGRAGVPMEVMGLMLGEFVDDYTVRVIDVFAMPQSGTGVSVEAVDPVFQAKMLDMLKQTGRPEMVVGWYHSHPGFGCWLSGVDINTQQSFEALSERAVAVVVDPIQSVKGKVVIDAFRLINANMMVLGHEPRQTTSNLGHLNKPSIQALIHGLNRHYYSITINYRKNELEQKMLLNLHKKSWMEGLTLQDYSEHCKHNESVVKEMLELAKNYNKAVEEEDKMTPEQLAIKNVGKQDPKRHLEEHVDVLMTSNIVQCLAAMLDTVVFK
USP46, sequence (P62068 whole entry): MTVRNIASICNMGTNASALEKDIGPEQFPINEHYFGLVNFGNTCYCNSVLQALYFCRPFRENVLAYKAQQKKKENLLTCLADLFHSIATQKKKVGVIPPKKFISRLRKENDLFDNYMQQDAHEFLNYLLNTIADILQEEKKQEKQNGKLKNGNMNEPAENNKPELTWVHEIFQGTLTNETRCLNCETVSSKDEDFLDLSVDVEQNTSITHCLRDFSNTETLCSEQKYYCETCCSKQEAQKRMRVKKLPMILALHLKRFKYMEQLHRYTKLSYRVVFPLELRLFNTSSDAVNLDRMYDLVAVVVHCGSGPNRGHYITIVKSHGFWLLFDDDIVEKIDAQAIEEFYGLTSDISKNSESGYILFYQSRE

Cc1cccn2cc(CCNC(=O)CCl)nc12.Cl
inactive: [1] 0.274 | [2] -0.16 | [3] 0.127 | [4] -0.182 | [5] -0.331 | [6] 0.0379 | [7] -0.51 | [8] -0.181 | [9] -0.145 | [10] -0.197
